# Screening data as filed in PubChem BioAssay.
# This excerpt belongs to a sample that is enriched for hits.
# IDE exosite inh: displaces the probe from the exo-site of human IDE | P14735 | purified IDE, FL-6b probe fluorescence polarization; active compounds read low | z-score at 20 µM | 6.3% of 17,000 active | AID 1259349;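 active = z-score of -3 or lower, meaning strong loss of probe binding signal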;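 note: His-tagged human IDE residues 42-1019 made in E. coli with 30 nM FL-6b probe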
# * hit, by the source's call; ! = a repeat was not active.
SMILES,IDE exosite inh
O=C1CN(S(=O)(=O)c2cccc(F)c2)C[C@H]2[C@H](c3ccc(-c4ccc(F)cc4)cc3)[C@H](CO)N12,2.4
Cc1ccc(-c2ccccc2[C@H]2[C@@H](C#N)N(C(=O)c3cccc(F)c3)[C@H]2CO)cc1,0.81
COCC(=O)Nc1ccc2c(c1)[C@@H]1C[C@H](CC(=O)NCc3ccc4c(c3)OCO4)O[C@H](CO)[C@@H]1O2,0.36
O=C(Nc1ccccc1F)N1CC(=O)N2[C@H](CO)[C@@H](c3ccc(C#Cc4ccccc4)cc3)[C@H]2C1,-0.57
COc1cccc(-c2ccc([C@@H]3[C@H](CO)N4C(=O)CN(C(=O)c5ccncc5)C[C@@H]34)cc2)c1,-1.8
OC[C@H]1[C@@H](c2ccc(-c3ccccc3F)cc2)[C@@H]2CN(Cc3cncnc3)CCCCN12,-2.7
CC(=O)N1[C@H](CN(C(=O)c2cccc(F)c2)C(C)C)[C@H](c2ccccc2)[C@@H]1CO,4
O=C(C1CC1)N1CC(=O)N2[C@H](CO)[C@@H](c3ccc(-c4ccccc4F)cc3)[C@H]2C1,1.8
O=C(CC1CC1)N1CC(=O)N2[C@H](CO)[C@@H](c3ccc(C#Cc4ccc(F)cc4)cc3)[C@H]2C1,0.27
CCS(=O)(=O)N1CC2(CN(Cc3ccc4c(c3)OCO4)[C@H](CO)c3[nH]c4cc(OC)ccc4c32)C1,-0.042
O=C(c1ccccc1)N1CC(=O)N2[C@@H](CO)[C@@H](c3ccc(C#CC4CC4)cc3)[C@@H]2C1,1
O=C(C1CCOCC1)N1CC(=O)N2[C@H](CO)[C@@H](c3ccc(C#Cc4cccc(F)c4)cc3)[C@H]2C1,-4.4*
Cc1ccc(-c2ccc([C@H]3[C@H]4CN(C(=O)c5ccncc5)CC(=O)N4[C@H]3CO)cc2)cc1,0.4
CCCNC(=O)N1CCC2(CC1)CN(Cc1cccc(OC)c1)[C@@H](CO)c1[nH]c3cc(OC)ccc3c12,-3.1*
C[C@@H]1CCCCO[C@H](CN(C)Cc2ccc(C(F)(F)F)cc2)[C@@H](C)CN([C@H](C)CO)C(=O)c2cc(NC(=O)Nc3cccc4ccccc34)ccc2O1,0.39
OC[C@H]1[C@@H](c2ccc(-c3ccc(F)cc3)cc2)[C@H]2CN(CCC(F)(F)F)CCCCN21,1.7
OC[C@H]1[C@@H](c2ccc(C#Cc3ccccc3F)cc2)[C@H]2CN(Cc3cncnc3)CCCCN21,-2.1
CO[C@H]1CC[C@H]2CCOc3c(C#N)cccc3C(=O)N(C)C[C@H](OC)[C@@H](C)C(=O)N(C)C[C@H]1O2,-1.4
CCCC#Cc1ccc([C@@H]2[C@H](CO)N3CCCCN(CC4CC4)C[C@@H]23)cc1,4.1
Cn1cnc(S(=O)(=O)N2CCCCN3[C@@H](CO)[C@H](c4ccc(-c5ccccc5)cc4)[C@@H]3C2)c1,-0.13
COc1ccccc1-c1ccc([C@H]2[C@@H](CO)N[C@@H]2CNC(=O)C2CC2)cc1,-4.2*
COc1cccc(C#Cc2ccc([C@@H]3[C@@H](CO)N4C(=O)CN(C(=O)c5ccncc5)C[C@@H]34)cc2)c1,-3.2*
Cc1cccc(-c2ccc([C@H]3[C@H](CO)N4C(=O)CN(C(=O)c5cnccn5)C[C@@H]34)cc2)c1,-14*
O=C(C1CC1)N1CC(=O)N2[C@@H](CO)[C@H](c3ccc(C#Cc4cccc(F)c4)cc3)[C@@H]2C1,-5.8*
CCCC(=O)N1CC2(CN(Cc3nccs3)C2)c2c([nH]c3cc(OC)ccc23)[C@H]1CO,1
SMILES,IDE exosite inh
CN1C(=O)c2cc(NS(C)(=O)=O)ccc2OC[C@H]2O[C@@H](CC(=O)N3CCOCC3)CC[C@H]21,1.1
COc1cccc(-c2ccc([C@@H]3[C@@H](CO)N4CCCCN(C(=O)NC(C)C)C[C@H]34)cc2)c1,-6.6*
O=C(c1cccnc1)N1CC(=O)N2[C@@H](CO)[C@H](c3ccc(-c4ccccc4F)cc3)[C@@H]2C1,0.46
COc1ccc(-c2ccc([C@@H]3[C@H]4CN(C(=O)NC(C)C)CCCCN4[C@H]3CO)cc2)cc1,-6.6*
O=C(C[C@H]1CC[C@H]2NC[C@@H](O)COC[C@@H]2O1)Nc1nccs1,0.77
COCC(=O)N1[C@@H](CO)[C@H](c2ccc(-c3ccccc3OC)cc2)C12CN(C(C)=O)C2,-0.56
O=C(c1ccncc1)N1CC(=O)N2[C@H](CO)[C@@H](c3ccc(-c4ccccc4)cc3)[C@H]2C1,2.8
c1ccc(CN2C[C@@H]3N[C@H](C2)C3c2ccc(-c3ccncc3)cc2)cc1 (stereo not given in full),2.4
O=C(C1CCCCC1)N1CC(=O)N2[C@H](C1)[C@H](c1ccc(-c3cccnc3)cc1)[C@@H]2CO,-0.0031
COc1ccc(-c2ccc([C@H]3[C@H](CO)N4CCCCN(C(=O)NC(C)C)C[C@@H]34)cc2)cc1,-7.3*
N#C[C@H]1[C@@H](c2ccccc2-c2cccc(F)c2)[C@@H](CO)N1C(=O)C1CCOCC1,2.4
COc1ccccc1-c1ccc([C@H]2[C@@H](CO)N3CCCCN(C(=O)c4cccnc4)C[C@@H]23)cc1,0.24
COc1ccc(C#Cc2ccc([C@H]3[C@H]4CN(C(=O)Nc5ccccc5F)CCCCN4[C@H]3CO)cc2)cc1,3
CN(C)C(=O)c1ccc(-c2ccc(C3[C@H]4CNC[C@@H]3N4S(=O)(=O)c3ccccc3)cc2)cc1 (stereo not given in full),1
COCC(=O)NC[C@H]1[C@H](c2ccc(C3=CCCC3)cc2)[C@H](CO)N1C(=O)C1CC1,4.6
N#C[C@@H]1[C@H](c2ccc(C#Cc3ccc(F)cc3)cc2)[C@@H](CO)N1C(=O)C1CCCC1,-0.026
COc1ccc(-c2ccc([C@@H]3[C@H]4CNCC(=O)N4[C@H]3CO)cc2)cc1,0.96
COc1ccc(C#Cc2ccc([C@H]3[C@@H](CO)N4C(=O)CN(C(=O)c5ccccc5)C[C@H]34)cc2)cc1,2.2
CN1C(=O)c2cc(NC(=O)C3CCOCC3)ccc2OC[C@@H]2O[C@@H](CC(=O)NCCc3ccncc3)CC[C@@H]21,-0.92
O=C(c1ccncc1)N1C[C@@H]2[C@H](c3ccccc31)[C@H](CO)N2Cc1ccccc1F,-0.74
CN(C)C(=O)c1cccc(-c2ccc3c(c2)[C@@H]2[C@@H](CCN2C(=O)c2cnccn2)[C@@H](CO)N3)c1,1.8
Cc1ccccc1-c1ccc([C@@H]2[C@H](CO)N3CCCCN(C(=O)CN4CCOCC4)C[C@@H]23)cc1,-14*
COc1cc(CN2CC3(CN(S(=O)(=O)c4cccc(F)c4)C3)c3c([nH]c4cc(OC)ccc34)[C@@H]2CO)cc(OC)c1,-0.042
O=C(NC1CCCC1)N1CCCCN2[C@@H](CO)[C@H](c3ccc(-c4cncnc4)cc3)[C@@H]2C1,1.9
C=C(C)C[C@@H]1CCn2nncc2COCCNC1=O,-1.5
O=C(CN1CCOCC1)N1CCCCN2[C@H](C1)[C@@H](c1ccc(-c3ccccc3F)cc1)[C@@H]2CO,-1.4
